Laboratory results from the supplement of paper PMC8975748.
Counter-ions that a name gives are not always drawn.

Tested on: Saccharomyces cerevisiae BY4741 SeMeCo community
Test: z-score of subpopulation abundance vs DMSO median, subpopulation auxotrophic for U; higher = larger share of this subpopulation than in DMSO controls
Settings: 10 µM; 24 h; SM minimal medium; subpopulation (auxotrophy): U
Method in brief: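 Scoring was based on each subpopulation's abundance, expressed as a z-score against the vehicle-well median. A Saccharomyces cerevisiae BY4741 community with four plasmids, each restoring one auxotrophy and encoding a distinct fluorescent protein, was pre-grown overnight to OD600 1.0, diluted to 0.3, and added at 70 µl to 384-well plates acoustically predosed with library drugs (10 µM final). It then grew 24 h in minimal SM medium before paraformaldehyde fixation and automated confocal microscopy, with single-auxotroph fluorescent strains setting thresholds and autofluorescence correction.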

SMILES | z-score of subpopulation abundance
CNCCCN1c2ccccc2CCc2ccccc21 [Desipramine Hydrochloride] | -0.08
CCCCCOc1ccccc1/C(=C\SC)n1ccnc1 [Neticonazole Hydrochloride] | -1.45
CC(C(=O)O)c1ccc2c(c1)[nH]c1ccc(Cl)cc12 (configuration not stated) [Carprofen] | -3.82
CCC(C)n1ncn(-c2ccc(N3CCN(c4ccc(OCC5COC(Cn6cncn6)(c6ccc(Cl)cc6Cl)O5)cc4)CC3)cc2)c1=O (configuration not stated) [Itraconazole] | -0.83
C=CCN1CCCC1CNC(=O)c1cc2nn[nH]c2cc1OC (configuration not stated) [Alizapride HCl] | 0.74
C[C@H](NCc1ccc(OCc2cccc(F)c2)cc1)C(N)=O [Safinamide Mesylate] | -0.34
Cc1ccnc(NS(=O)(=O)c2ccc(N)cc2)n1 [Sulfamerazine] | -0.62
N=C(N)NS(=O)(=O)c1ccc(N)cc1 [Sulfaguanidine] | -0.5
C=C[C@H]1CN2CC[C@H]1C[C@@H]2[C@@H](O)c1ccnc2ccc(OC)cc12 [Quinidine sulfate] | -1.29
O=C(Nc1ccc(Oc2ccc(Cl)cc2)c(Cl)c1)c1cc(I)cc(I)c1O [Rafoxanide] | -1.44
COC(=O)Nc1nc2cc(C(=O)c3ccccc3)ccc2[nH]1 [Mebendazole] | 1.91
Nc1nc(N)c2nc(-c3ccccc3)c(N)nc2n1 [Triamterene] | -8.02
Cc1onc(-c2ccccc2)c1C(=O)N[C@@H]1C(=O)N2[C@@H]1SC(C)(C)[C@@H]2C(=O)O [Oxacillin sodium monohydrate] | 0.36
CC[C@H]1OC(=O)[C@H](C)[C@@H](O[C@H]2C[C@@](C)(OC)[C@@H](O)[C@H](C)O2)[C@H](C)[C@@H](O[C@@H]2O[C@H](C)C[C@H](N(C)C)[C@H]2O)[C@](C)(O)C[C@@H](C)C(=O)[C@H](C)[C@@H](O)[C@]1(C)O [Erythromycin thiocyanate] | 0.41
CCn1cc(C(=O)O)c(=O)c2cc(F)c(N3CCNC(C)C3)c(F)c21 (configuration not stated) [Lomefloxacin HCl] | -0.45
CNS(=O)(=O)CCc1ccc2[nH]cc(C3CCN(C)CC3)c2c1 [Naratriptan HCl] | 0.55
CO[C@@]1(NC(=O)CSC[C@@H](N)C(=O)O)C(=O)N2C(C(=O)O)=C(CSc3nnnn3C)CS[C@@H]21 [Cefminox Sodium] | 0.77
CNCCCC1c2ccccc2C=Cc2ccccc21 [Protriptyline hydrochloride] | 0.84
CC1CCc2c(N3CCC(O)CC3)c(F)cc3c(=O)c(C(=O)O)cn1c23 (configuration not stated) [Nadifloxacin] | 0.05
C[n+]1ccccc1/C=N/O [Pralidoxime chloride] | 1.25
Oc1ccc(Cl)c2cccnc12 [Cloxiquine] | -1.71
CCN(CC)CC#CCOC(=O)C(O)(c1ccccc1)C1CCCCC1 (configuration not stated) [Oxybutynin chloride] | -0.51
